Some test systems named below: SK-MEL-2 melanoma; EKVX NSCLC; SN12C renal; UO-31 renal; TK-10 renal; ACHN renal; CAKI-1 renal; A498 renal; MOLT-4 leukemia; SR leukemia; RPMI-8226 leukemia; OVCAR-8 ovarian; OVCAR-5 ovarian; OVCAR-4 ovarian; SK-OV-3 ovarian; OVCAR-3 ovarian; HS 578T breast; NCI/ADR-RES ovarian; IGROV1 ovarian.
What all share (assay): NCI-60 one-dose screen, 48 h (100 = growth as untreated, 0 = no growth, -100 = all killed)
Holding throughout (conditions): 10 µM

About 83,000 compounds went through this panel and 20% of them were active in at least one assay; those are over-represented in the sample as a whole.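 Note: values are percent growth. 100 is the growth of untreated cells, values between 100 and 0 indicate rising inhibition; between -100 and 0 indicates cell death.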 Values without a mark were called inactive. Calls of active or inactive are those of the source. The calls were made as follows: active = growth percent below 10; inactive = the rest.

Here are results for seven compounds from PubChem BioAssay (NCI).

Regarding `O=[N+]([O-])c1ccc2ncccc2c1Cl`, the growth is 77.4% in the assay on SK-MEL-2 melanoma; 119% in the assay on EKVX NSCLC; 45.6% with SN12C renal; 30.2% with UO-31 renal; 66.7% with TK-10 renal; 56.2% in the assay with ACHN renal. Besides, the growth in the assay with CAKI-1 renal was 32%; in the assay with A498 renal, 100%; in the assay on MOLT-4 leukemia, 30%; in the assay on SR leukemia it was 7.28% (active); in the assay on RPMI-8226 leukemia, 38.7%; in the assay with OVCAR-8 ovarian, 18.6%. Further, the growth in the assay with OVCAR-5 ovarian is 85.3%; with OVCAR-4 ovarian, 90.2%; in the assay with SK-OV-3 ovarian, 63.6%; in the assay with OVCAR-3 ovarian, 40.7%; with HS 578T breast, 67%; with NCI/ADR-RES ovarian it was 29.2%.
As to `CC[C@@H](C(=O)[C@H](C)[C@H](O)[C@@H](C)[C@H]1O[C@H]([C@@H](CC)C(=O)O)CC[C@H]1C)C1O[C@]2(C=C[C@@H](O)[C@]3(CC[C@@](C)([C@H]4CC[C@](O)(CC)[C@H](C)O4)O3)O2)[C@H](C)C[C@@H]1C` (stereo partly drawn), the growth was 13.7% in the assay on SK-MEL-2 melanoma; 31.3% with EKVX NSCLC; 11.8% with SN12C renal; 34.5% in the assay with UO-31 renal; 56.5% with TK-10 renal; 31.2% in the assay on ACHN renal. Besides, the growth with CAKI-1 renal was 22.2%; in the assay on A498 renal it was -69.6% (active); with MOLT-4 leukemia, 17.3%; with SR leukemia it was 22.5%; with RPMI-8226 leukemia, -7% (active); with OVCAR-8 ovarian it was 49.1%. The growth with OVCAR-5 ovarian is 41.9%; in the assay with OVCAR-4 ovarian, 43.4%; in the assay on SK-OV-3 ovarian, 42.5%; with IGROV1 ovarian it was 41.1%; in the assay on OVCAR-3 ovarian, 25.8%; with HS 578T breast, 21.9%. Also, in the assay with NCI/ADR-RES ovarian, the growth is 44%.
On to `CC(C)(C)OC(=O)N1CCc2c(sc3ncnc(N/N=C/c4ccc(Br)cc4)c23)C1`, for which the growth in the assay with SK-MEL-2 melanoma is 68.4%; in the assay on EKVX NSCLC, 52%; with SN12C renal, 75.2%; in the assay on UO-31 renal, 44.7%; in the assay on TK-10 renal it was 78.2%; with ACHN renal, 53.1%. Also, the growth with CAKI-1 renal is 41%; in the assay on A498 renal it was 31.2%; in the assay with MOLT-4 leukemia, 33.9%; in the assay on SR leukemia it was 36.3%; in the assay on RPMI-8226 leukemia, 19.1%; in the assay on OVCAR-8 ovarian, 73.7%. The growth in the assay on OVCAR-5 ovarian was 77.6%; in the assay on OVCAR-4 ovarian, 74%; in the assay with SK-OV-3 ovarian it was 75.7%; in the assay on IGROV1 ovarian, 61.1%; in the assay with OVCAR-3 ovarian, 86.4%; in the assay with NCI/ADR-RES ovarian, 35.4%.
`Cc1c[nH]c(=O)n(Cc2nnc(CCC(=O)c3nc4ccccc4[nH]3)o2)c1=O`: the growth is 25.2% in the assay with SK-MEL-2 melanoma; 54.9% with EKVX NSCLC; 30.2% in the assay on SN12C renal; 44.2% in the assay on UO-31 renal; 64.1% in the assay with TK-10 renal; 61.1% with ACHN renal. The growth with CAKI-1 renal was 63.5%; with A498 renal it was 11.5%; in the assay with MOLT-4 leukemia, 9.42% (active); in the assay with SR leukemia, 4.57% (active); in the assay with RPMI-8226 leukemia, 17.2%; in the assay on OVCAR-8 ovarian it was 21%. Further, the growth is 13.8% in the assay on OVCAR-5 ovarian; -7.95% (active) in the assay on SK-OV-3 ovarian; 47.8% in the assay on IGROV1 ovarian; -14.8% (active) in the assay with OVCAR-3 ovarian; 10.2% in the assay with HS 578T breast.
For the compound `N#Cc1c(N)nc(-c2cc(F)cc(C(F)(F)F)c2)nc1-c1ccccc1F`, the growth with SK-MEL-2 melanoma is 90.4%; in the assay on EKVX NSCLC, 38.6%; in the assay on SN12C renal, 24.9%; with UO-31 renal, 33.3%; with TK-10 renal, 38.1%; in the assay with ACHN renal it was 2.03% (active). The growth with CAKI-1 renal is 78.1%; in the assay with A498 renal, 5.56% (active); with MOLT-4 leukemia, 50.1%; in the assay on SR leukemia, 23.6%; in the assay with RPMI-8226 leukemia, 70.9%; in the assay on OVCAR-8 ovarian, 35.8%. Besides, the growth was 61.1% in the assay on OVCAR-5 ovarian; 5.1% (active) in the assay on OVCAR-4 ovarian; 46.6% with SK-OV-3 ovarian; 38.6% in the assay with IGROV1 ovarian; 37.5% in the assay on OVCAR-3 ovarian; 18.4% in the assay on HS 578T breast. Besides, in the assay on NCI/ADR-RES ovarian, the growth was 49.3%.
Consider `COc1cc2ncnc(NC3CCC(O)CC3)c2cc1OC` (stereo not drawn), for which the growth in the assay on SK-MEL-2 melanoma is 97.1%; in the assay on EKVX NSCLC it was 80.8%; in the assay with SN12C renal, 106%; in the assay on UO-31 renal, 76.2%; with TK-10 renal it was 90%; in the assay on ACHN renal it was 94.9%. In addition, the growth in the assay with CAKI-1 renal is 88.5%; with A498 renal, 93.7%; in the assay with MOLT-4 leukemia, 62.8%; with SR leukemia it was 77.4%; in the assay on RPMI-8226 leukemia it was 104%; in the assay with OVCAR-8 ovarian, 97.4%. In addition, the growth is 92.1% in the assay with OVCAR-5 ovarian; 103% in the assay on OVCAR-4 ovarian; 109% with SK-OV-3 ovarian; 97.1% with IGROV1 ovarian; 111% in the assay on OVCAR-3 ovarian; 95.5% with HS 578T breast. Moreover, the growth in the assay on NCI/ADR-RES ovarian is 100%.
For the compound `COc1ccc(C(=O)COc2cccc(/C=C3\Cc4ccccc4C3=O)c2)cc1`, the growth in the assay with SK-MEL-2 melanoma was 51.8%; in the assay on EKVX NSCLC, 87.8%; in the assay on SN12C renal, 92.7%; in the assay with UO-31 renal, 12.1%; in the assay with TK-10 renal, 111%; with ACHN renal it was 95.8%. In addition, the growth in the assay with CAKI-1 renal was 76.4%; with A498 renal, 94.7%; with MOLT-4 leukemia, 85.8%; in the assay with SR leukemia, 56.7%; in the assay on RPMI-8226 leukemia, 57.9%; in the assay with OVCAR-8 ovarian, 91.7%. For the same compound, the growth in the assay on OVCAR-5 ovarian was 88.5%; in the assay with OVCAR-4 ovarian it was 76.8%; in the assay on SK-OV-3 ovarian it was 95.8%; with OVCAR-3 ovarian, 97.2%; in the assay on HS 578T breast, 86.9%; with NCI/ADR-RES ovarian, 74.4%.
